Laboratory results: PubChem BioAssay AID540333 (Southern Research Specialized Biocontainment Screening …, 2011)
About 320 (3.2%) of roughly 10,000 compounds were called active. This is one part of a sample in which actives are shown more often than they occur. Unmarked numbers belong to inactive results. Rule as the data show it: active = CPE inhibition mostly above about 9.1% (no sharp cut-off); inactive = mostly below about 7.2%.

Test: antivirals protecting cells from dengue CPE – CPE readout, HTS (AID 540333)
Conditions: Dengue virus CPE inhibition in host cells, at 20 µM; stronger effect = higher value

| SMILES | CPE inhibition |
| --- | --- |
| COC(=O)c1c(NC(=O)C2C3CCC(O3)C2C(=O)O)sc2c1CCCCCC2 (stereo not drawn) | 0.645% |
| O=C(NNS(=O)(=O)c1ccc2ccccc2c1)NC1CCCCC1 | inactive |
| CC(C)COP(=O)(c1ccc(N(C)C)cc1)C(Nc1ccccc1)c1ccccc1 (stereo not drawn) | 29.1% (active) |
| Cc1cc(C)c2c(c1)cc(C)c1nnc(SCC(=O)Nc3ccccc3N3CCOCC3)n12 | inactive |
| O=C(O)c1cccc(-c2nc3ccccc3[nH]2)c1 | 0.345% |
| CC1CCCCN1CC(=O)Nc1ccccc1Sc1ccccc1 (stereo not drawn) | 18.4% (active) |
| CC(/C=C/c1ccccc1F)=N\NC(=O)C(C)C | 1.25% |
| Cc1cccc([C@@H]2[C@@H]3C(=O)N(Cc4ccccc4)C(=O)[C@@H]3[C@]3(CC(C)C)C(=O)N(c4cccc(Br)c4)C(=O)N23)c1 | 1.25% |
| CC(NS(=O)(=O)c1ccc2c(c1)OCCCO2)C(=O)O (stereo not drawn) | 0.55% |
| COc1ccccc1N(CC(=O)N/N=C/c1c(O)ccc2ccccc12)S(C)(=O)=O | 0.02% |
| O=C(COC(=O)c1ccccc1Cl)NC(=O)NCc1ccccc1 | inactive |
| O=C(CSCc1ccc([N+](=O)[O-])cc1)NC1CC1 | 2.12% |
| c1nc(N2CCC3(CC2)OCCO3)c2[nH]cnc2n1 | inactive |
| CC(C)OC(=O)c1c(NC(=O)CCC(=O)O)sc2c1CCCCC2 | inactive |
| CC1(C)C(C=C(Cl)Cl)C1C(=O)N(Cc1cccc(Cl)c1)C1CCS(=O)(=O)C1 (stereo not drawn) | 0.525% |
| O=C(Nc1nc2c(s1)CCCC2)c1cc(-c2ccccc2)nc2ccccc12 | 5.19% |
| CC1(C)C(C=C(Cl)Cl)C1C(=O)N(Cc1ccccc1Cl)C1CCS(=O)(=O)C1 (stereo not drawn) | 29.9% (active) |
| O=C1C(Cc2ccc(F)cc2)SC(=Nc2ccccc2)N1c1ccccc1 (stereo not drawn) | 1.01% |
| CC(C)[C@H](NS(=O)(=O)c1ccccc1)C(=O)OCC(=O)Nc1ccccc1Sc1ccccc1 | 24.5% (active) |
| CC(C)c1ccc(NCCC(=O)c2ccc(Br)cc2)cc1 | inactive |
| Cc1cc(C)cc(NC(=S)NCc2cccs2)c1 | 1.1% |
| CC1CCN(C(=O)CCc2ccc(Oc3cc([N+](=O)[O-])cc([N+](=O)[O-])c3)cc2)CC1 | 6.92% |
| O=C(COC(=O)c1ccccc1-c1nc2ccccc2s1)NC1CCS(=O)(=O)C1 (stereo not drawn) | inactive |
| COc1cc(/C=C2\SC(N)=NC2=O)ccc1OCC(=O)Nc1ccc(C)cc1 | 1.51% |

| SMILES | CPE inhibition |
| --- | --- |
| N#Cc1ccc(NC(=O)CCc2nc3ccccc3s2)cc1 | inactive |
| CCCCCCCNC(=O)C1(CC2CC(c3cccc(Br)c3)=NO2)CCNCC1 (stereo not drawn) | inactive |
| O=C(C[n+]1cc(-c2ccc(Cl)c(Cl)c2)n2c1CCC2)N1c2ccccc2Sc2ccccc21 | 15.1% (active) |
| CNC(=S)N(Cc1cccs1)Cc1cc2cc(OC)c(OC)cc2[nH]c1=O | inactive |
| O=C(Nc1nc(-c2ccc(Oc3ccccc3)cc2)cs1)C1=COCCO1 | 10.7% (active) |
| COC(=O)C1=NN(c2cccc(C)c2)C2C(=O)N(c3ccccc3OC)C(=O)C12 (stereo not drawn) | 0.91% |
| COc1ccc(C(=O)N(CC2CCCO2)C(C(=O)NCCC(C)C)c2ccc(C)cc2)cc1OC (stereo not drawn) | inactive |
| CC1C=CCC2C(=O)N(c3ccc(Cl)cc3O)C(=O)C12 (stereo not drawn) | 28.6% (active) |
| COc1ccc(NC(=O)c2ccc(C#N)cc2)cc1NS(=O)(=O)c1ccc(F)cc1 | inactive |
| CCOC(=O)c1cc[n+](CC(=O)c2ccc(F)cc2)cc1 | inactive |
| COC(=O)CNC(c1ccccc1)c1cc(Br)ccc1NC(=O)CNC(=O)OCc1ccccc1 (stereo not drawn) | 16.5% (active) |
| Fc1ccc2nc(Nc3nc4c(F)cc(F)cc4s3)sc2c1 | 1.16% |
| COc1cc(C(=O)Nc2nc(-c3cc(C)ccc3C)c(C)s2)ccc1OCC(=O)Nc1ccc(F)cc1 | 14.4% (active) |
| CC(=O)Nc1ccc(Sc2ncnc3scc(-c4ccccc4)c23)cc1 | 2.31% |
| Cc1ccc(C(=O)c2cnc3cc4c(cc3c2S(=O)(=O)c2ccccc2)OCCO4)cc1 | 6.29% |
| CCCCC[C@H]1CN(CCCC)C(=O)[C@@H]1CC(=O)NCc1ccccc1 | 3.67% |
| O=C(O)c1ccc(NC(=O)c2cccc(N3C(=O)C4C5CCC(C5)C4C3=O)c2)cc1 (stereo not drawn) | 1.22% |
| CCCCn1c(N)c(NCCC)c(=O)[nH]c1=O | inactive |
| N#Cc1c(-c2ccccc2)nc(SCC(=O)Nc2ccccc2)[nH]c1=O | inactive |
| COc1ccc(NC(=O)CCC(=O)c2cccs2)cc1S(=O)(=O)Nc1ccc(Cl)cc1 | 0.325% |
| COC(=O)c1ccc(COc2cccc3c2CCN(Cc2cccc(C)c2)C3=O)o1 | 0.825% |
| CC1CC(=O)N(c2ccc(NCc3ccc(Cl)cc3)c([N+](=O)[O-])c2)C1=O (stereo not drawn) | 0.275% |
| O=C(CN1CCN(C(=S)NC2CCCC2)CC1)Nc1ccc(Oc2ccccc2)cc1 | 12.1% (active) |
| O=C1[C@H]2[C@@H](c3ccc(Cl)cc3)N3C(=O)N(c4cccc(Cl)c4)C(=O)[C@@]3(Cc3ccccc3)[C@H]2C(=O)N1C1CCCCC1 | 15.5% (active) |

| SMILES | CPE inhibition |
| --- | --- |
| Cc1ccc(SCc2cc(=O)[nH]c(Nc3nc(C)c4ccc(C)cc4n3)n2)cc1 | 2.63% |
| Cc1ccc(NC(=S)NC(C)CCc2ccccc2)cc1C (stereo not drawn) | 19.3% (active) |
| CCOc1cc(/C=C2\NC(=S)N(c3c(C)n(C)n(-c4ccccc4)c3=O)C2=O)ccc1O | 0.065% |
| COc1ccc(NC(=O)CN2C(=O)C(c3ccccc3)=NC23CCCCCC3)cc1 | 5.39% |
| O=S(=O)(NCCCc1ccccc1)c1cccc2nsnc12 | 0.135% |
| S=C(Nc1ccc(OCc2ccccc2)cc1)Nc1cccc(Cl)c1Cl | 0.45% |
| CCOC(=O)c1c(NC(NC(C)=O)C(Cl)(Cl)Cl)sc2c1CCCC2 (stereo not drawn) | 13% (active) |
| CC(=O)c1c(C)[nH]c(C(=O)Nc2nc(-c3ccccc3)c(C)s2)c1C | 0.6% |
| O=C(CSc1nnc(-c2n[nH]c3ccccc23)n1-c1ccccc1)Nc1ccccc1Cl | 19% (active) |
| CC12CCC(C/C1=N\N=C1\NC(=O)/C(=C\c3ccc(Cl)cc3)S1)C2(C)C (stereo not drawn) | 12.2% (active) |
| CN(c1cccc(NC(=O)CN(c2cccc(Cl)c2)S(=O)(=O)c2ccccc2)c1)S(C)(=O)=O | 3.62% |
| COc1ccc(CC(=O)Nc2cc3oc4ccccc4c3cc2OC)cc1 | 0.095% |
| O=C(C[n+]1cc(-c2ccccc2)n2c1CCC2)Nc1nc(-c2ccccc2)cs1 | 4.34% |
| C/C(=N\NC(=O)c1ccccc1-n1cccc1)C1CC1 | 0.14% |
| COC(=O)c1sc2nc(C)cc(-c3ccccc3)c2c1N | inactive |
| O=S(=O)(NC1CCCCC1Nc1ccc(Cl)cc1)c1ccccc1 (stereo not drawn) | 12.2% (active) |
| Cc1ccc(C)c(NC(=O)COc2cccc3c2CCN(Cc2ccccc2)C3=O)c1 | 0.435% |
| O=Cc1cc([N+](=O)[O-])ccc1N1CCOCC1 | 0.035% |
| CCOC(=O)/C=C/[C@H]1CC(c2ccccc2)(c2ccccc2)CO1 | 0.15% |
| CCNC(=S)N/N=C(\C)c1cc2ccccc2o1 | 0.995% |
| CCCCNc1c(-c2cccc(SC(C)CC)c2)nc2ccc(Cl)cn12 (stereo not drawn) | 1.45% |
| Cc1ccc(NC2=C(Cl)C(=O)OC2OC(=O)c2ccco2)cc1C (stereo not drawn) | 14% (active) |
| O=[N+]([O-])c1cc2oc3c(c2c(C=NCc2ccncc2)c1O)CCCC3 | 1.15% |
| COc1ccc(NC(=O)CCCC2CCCCC2)cc1S(=O)(=O)N1CCCCC1 | 0.425% |

| SMILES | CPE inhibition |
| --- | --- |
| Cc1ccc(COc2cccc3c2CCN(Cc2ccc(F)cc2)C3=O)cc1 | 23% (active) |
| CCC1CCCCN1C(=O)c1cccc(S(=O)(=O)Nc2cc(C(F)(F)F)ccc2Cl)c1 (stereo not drawn) | 3.38% |
| Cc1ccc(-c2csc(NC(CO)c3nc4ccccc4n3CCOCCO)n2)cc1 (stereo not drawn) | 0.615% |
| O=C1CCCc2c1cc(-c1ccccc1)n2-c1ccc(O)cc1 | 1.72% |
| Cc1ccc(CSc2ccc(-c3ccc4c(c3)OCO4)nn2)cc1 | inactive |
| COc1cccc(C2C(C#N)=C(N)Oc3cc(N)ccc32)c1OC (stereo not drawn) | inactive |
| CC(=O)N1N=C(c2ccc(Br)cc2)OC1(C)CC(=O)Nc1ccccc1 (stereo not drawn) | 4.7% |
| COc1cc(C(=O)OCC(=O)Nc2ccc(SC(F)F)cc2)cc(OC)c1OC | inactive |
| C/C(=N\Nc1ncc(Cl)cc1Cl)c1ccc(S(=O)(=O)NCc2ccco2)cc1 | inactive |
| CC(C)(C)[C@@H]1CCC(=O)N(CC[C@H](Sc2ccccc2)c2ccccc2)CC1 | 1.54% |
| CCOc1ccc(C(=O)Nc2cccc(-c3nc4ccccc4[nH]3)c2C)cc1[N+](=O)[O-] | 1.88% |
| C=C(C)C1CC=C(C)/C(=N/NC(=O)c2cccc([N+](=O)[O-])c2)C1 (stereo not drawn) | inactive |
| Cc1cc(NC(=O)CCc2ccccc2)c([N+](=O)[O-])cc1C | inactive |
| O=C1c2cccc(OCc3ccc(F)cc3)c2CCN1Cc1ccccc1 | 11.8% (active) |
| O=C(Cn1c(COc2ccc(Cl)cc2)nc2ccccc21)NCC(F)(F)F | inactive |
| O=C(CN1CCOCC1)NN=C1CCCCCCCCCCC1 | inactive |
| CC(=O)N1N=C(c2ccccc2)CC1c1cn(Cc2ccccc2)c2ccccc12 (stereo not drawn) | 6.58% |
| C#CCNC(=O)C1=C[C@@H](c2ccc(C(F)(F)F)cc2)C[C@@H](OCc2ccc(CO)cc2)O1 | 2.77% |
| Cc1cccc(C)c1-n1c(SCC(=O)N2CC(=O)Nc3ccccc32)nc2ccccc2c1=O | 1.7% |
| Cc1ccc(-n2c(=S)[nH]c3nc4c(cc3c2=O)COC(C)(C)C4)cc1 | inactive |
| CCOC(=O)C(=O)NNc1ccc(C)cc1 | inactive |
